Results as given in PubChem BioAssay (EPA / NIEHS).
Results filed as inconclusive are left out. Active and inactive are the calls of the source. Rule for the calls, unless noted: active = hit-call score of the fitted dose curve at least 0.9, where 1 is the maximum; inconclusive = response in the unintended direction; inactive = score below 0.9.

Key:
[1] = TOX21_p53_BLA_p2_viability: Viability Assessment in the Tox21 HCT-116 p53 Agonism Beta-lactamase Assay, Phase 2 (AID 2283591);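 note: actives lower the ATP signal meaning cytotoxicity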
Outline: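 Cytotoxicity readout: CellTiter-Glo ATP luminescence, 30 min at room temperature, after the beta-lactamase read. Cells were HCT116 exposed 16 h at 37C to compounds pin-transferred at 217-fold dilution from DMSO stocks.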

[2] = target: Cellular tumor antigen p53 (Homo sapiens) (UniProt P04637); assay: TOX21_p53_BLA_p2_ratio: Tox21 HCT-116 p53 Agonism Beta-lactamase Assay, Ratio, Phase 2 (AID 2283592)
Outline: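 Readout: blue/green (460/530 nm) FRET emission ratio after 2 h CCF4-AM loading at room temperature, excitation 405 nm. HCT116 p53 bla cells, 16 h compound exposure at 37C, 5% CO2; agonist direction fitted against DMSO baseline.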

[3] = TOX21_p53_BLA_p3_viability: Viability Assessment in the Tox21 HCT-116 p53 Agonism Beta-lactamase Assay, Phase 3 (AID 2283593);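 note: cells exposed to compound for 16 h before reading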
Outline: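 Cellular ATP was quantified by CellTiter-Glo luminescence, read after 30 min at room temperature. Beforehand, HCT116 cells (4000/well) received compound 5 h post-seeding, 217-fold diluted from DMSO, then incubated 16 h at 37C.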

[4] = target: Cellular tumor antigen p53 (Homo sapiens) (UniProt P04637); assay: TOX21_p53_BLA_p3_ratio: Tox21 HCT-116 p53 Agonism Beta-lactamase Assay, Ratio, Phase 3 (AID 2283596)
Outline: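 Cells were seeded at 4000/well, rested 5 h at 37C, then dosed with DMSO compound solutions (217-fold dilution) for 16 h. CCF4-AM substrate was loaded for 2 h at room temperature, and the 460/530 nm emission ratio was fitted for gain of signal versus DMSO.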

[5] = TOX21_p53_BLA_p4_viability: Viability Assessment in the Tox21 HCT-116 p53 Agonism Beta-lactamase Assay, Phase 4 (AID 2283597);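 note: hits lower the luminescence signal meaning cytotoxicity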
Outline: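 ATP content by CellTiter-Glo luminescence, 30 min RT, read after the beta-lactamase ratio step. Cells: HCT116, 4000/well, compound added after 5 h, exposure 16 h at 37C. Signal loss = reduced viability.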

[6] = target: Cellular tumor antigen p53 (Homo sapiens) (UniProt P04637); assay: TOX21_p53_BLA_p5_ratio: Tox21 HCT-116 p53 Agonism Beta-lactamase Assay, Ratio, Phase 5 (AID 2283599)
Outline: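 Beta-lactamase reporter ratio (blue 460 nm over green 530 nm, 405 nm excitation) after 2 h CCF4-AM loading, in HCT-116 cells exposed 16 h at 37 C to compounds pinned at 217-fold dilution. Increases relative to DMSO baseline scored.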

[7] = target: Cellular tumor antigen p53 (Homo sapiens) (UniProt P04637); assay: TOX21_p53_BLA_p4_ratio: Tox21 HCT-116 p53 Agonism Beta-lactamase Assay, Ratio, Phase 4 (AID 2283601)
Outline: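 Signal is the blue/green (460nm/530nm) ratio of cleaved versus uncleaved CCF4-AM substrate, read after 2 h substrate loading. Cells were HCT116 carrying the p53-responsive beta-lactamase reporter, dosed 16 h at 37C, 5% CO2; CellTiter-Glo measured in parallel.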

PGR (gene 5241) [8] = target: PGR (gene 5241) (UniProt P06401); assay: TOX21_PR_BLA_Followup_Antagonist_ratio: Tox21 HEK293 Progesterone Receptor (PR) Antagonism Beta-lactamase Follow-Up Assay, Ratio (AID 2283934)
Outline: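 Read-out: blue/green beta-lactamase FRET ratio (cleaved ch2 over uncleaved ch1), fitted relative to DMSO baseline. Cells: PR-UAS-bla HEK293T, GAL4-UAS reporter, stimulated with 1 nM R5020 final; 16 hr compound exposure, 37C.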

[9] = TOX21_PR_BLA_Followup_Agonist_viability: Viability Assessment in the Tox21 HEK293 Progesterone Receptor (PR) Agonism Beta-lactamase Follow-Up Assay (AID 2283935);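 note: signal loss means lower viability so actives are cytotoxic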
Outline: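 Luminescent ATP quantitation (CellTiter-Glo, 30 min, room temperature) in the same wells as the beta-lactamase read, on PR-UAS-bla HEK293T cells exposed to compound for 16 hr at 37C in 2% charcoal-stripped serum.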

[10] = TOX21_PR_BLA_Followup_Antagonist_viability: Viability Assessment in the Tox21 HEK293 Progesterone Receptor (PR) Antagonism Beta-lactamase Follow-Up Assay (AID 2283936);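 note: cells exposed to compound with R5020 agonist for 16 h; hits lower the luminescence signal meaning cytotoxicity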
Outline: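 PR-UAS-bla HEK293T cells in medium with 2% charcoal-stripped FBS were treated with compounds plus R5020 for 16 hr at 37C. After the beta-lactamase read, CellTiter-Glo was added to the same wells and luminescence read after 30 min at room temperature.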

PGR (gene 5241) [11] = target: PGR (gene 5241) (UniProt P06401); assay: TOX21_PR_LUC_Followup_Antagonist: Tox21 HEK293 Progesterone Receptor (PR) Antagonism Luciferase Follow-Up Assay (AID 2283938);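 note: curve fitted upward as signal gain over DMSO baseline despite antagonist label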
Outline: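 Luminescence from ONE-Glo reagent, measured after 30 min at room temperature, served as readout. Cells (HEK293 carrying PR-A-luc) had been treated 16 h at 37C with DMSO-dissolved compounds. Activity was fitted against DMSO controls.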

[12] = TOX21_PR_LUC_Followup_Antagonist_viability: Viability Assessment in the Tox21 HEK293 Progesterone Receptor (PR) Antagonism Luciferase Follow-Up Assay (AID 2283940)
Outline: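 Read-out: CellTiter-Glo ATP luminescence, loss of signal taken as reduced viability. Cells: HEK293-PR-A-luc, 3,000/well, 5 h settling, then 16 h compound exposure at 37C, 0% CO2.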

[13] = TOX21_PR_LUC_Followup_Agonist_viability: Viability Assessment in the Tox21 HEK293 Progesterone Receptor (PR) Agonism Luciferase Follow-Up Assay (AID 2283941);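 note: loss of signal means cytotoxicity so actives lower viability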
Outline: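 Cytotoxicity counter-screen: ATP content by CellTiter-Glo luminescence, loss of signal = reduced viability. HEK293-PR-A-luc, 3,000 cells/well, compound exposure 16 h, 37C.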

[14] = CCTE_Harrill_HTTr_Viability_MCF7: CCTE's 6-hour Cell Viability Assessment for the High-Throughput Transcriptomics (HTTr) Platform, in MCF-7 cells cultured in DMEM + 10% fetal bovine serum, Harrill Lab (AID 2284010; active = hit-call score of the fitted dose curve at least 0.9, where 1 is the maximum; inactive = score below 0.9)
Outline: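 PI exclusion, high-content imaging; 8-pt dilution series, 6 h exposure; bidirectional fit vs DMSO (neg. ctrl/baseline); gain of signal = loss of membrane integrity.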

[15] = CCTE_Harrill_HTTr_Apoptosis_MCF7: CCTE's 6-hour Apoptosis Assessment for the High-Throughput Transcriptomics (HTTr) Platform, in MCF-7 cells cultured in DMEM + 10% fetal bovine serum, Harrill Lab (AID 2284011; active = hit-call score of the fitted dose curve at least 0.9, where 1 is the maximum; inactive = score below 0.9)
Outline: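 Read-out: CellEvent Caspase 3/7 Green signal by high content imaging, gain-of-signal indicating apoptosis. MCF-7 cells, DMEM + 10% FBS, eight-point dilution series, 6 h exposure. Curves fitted bidirectionally relative to DMSO negative control.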

[16] = TOX21_p53_BLA_p5_viability: Viability Assessment in the Tox21 HCT-116 p53 Agonism Beta-lactamase Assay, Phase 5 (AID 2283600)
Outline: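 ATP luminescence (CellTiter-Glo, 30 min, RT) served as the viability read-out, with loss of signal indicating cytotoxicity. Compounds in DMSO were pinned at a 217-fold dilution onto 4000 cells/well and incubated 16 h, 37C.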

[17] = target: Thyroid hormone receptor alpha (Rattus norvegicus) + Thyroid hormone receptor beta (Rattus norvegicus) (UniProt P18113+P63059); assay: TOX21_TR_LUC_GH3_Antagonist_Followup: Tox21 GH3 Thyroid Hormone Receptor Antagonism Luciferase Follow-Up Assay (AID 2283942)
Outline: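 Loss of T3-driven (1.0 nM final) reporter activity in GH3 cells was read by ONE-Glo luminescence after 24 h incubation at 37C; 15-point compound series spanned 92 uM to 5nM final, 1,500 cells/well.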

THRA (gene 7067) = THRA (gene 7067) (UniProt P10827); assay: TOX21_TRA_COA_Antagonist_Followup_ratio: Tox21 Thyroid Hormone Receptor alpha Antagonism through Coactivator Recruitment Follow-Up Assay, Ratio (AID 2283953)
Outline: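 We measured antagonism of T3-type coactivator recruitment using a TR-FRET ratio (emission 520 and 495 nm) between a Tb-labelled anti-GST antibody on TRα LBD (2.5 nM) and SRC-2 peptide (200 nM). Activity was scaled between DMSO and T3 wells.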

THRB (gene 7068) [18] = target: THRB (gene 7068) (UniProt P10828); assay: TOX21_TRB_BLA_Antagonist_Followup_ratio: Tox21 Thyroid Hormone Receptor beta Antagonism Beta-lactamase (BLA) Follow-Up Assay, Ratio (AID 2283958)
Outline: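 Read-out: blue/green (460:530 nm) ratio of cleaved to uncleaved CCF4-AM after 2 h at room temperature, fitted against DMSO baseline. HEK293T UAS-bla cells carrying GAL4-human TRβ LBD were exposed 18 h, 37C/5% CO2.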

[19] = TOX21_TRB_BLA_Antagonist_Followup_viability: Viability Assessment in the Tox21 Thyroid Hormone Receptor beta Antagonism Beta-lactamase (BLA) Follow-Up Assay (AID 2283961)
Outline: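 Viability read as CellTiter-Glo ATP luminescence (loss of signal = cytotoxicity) in the same plates as the TRβ-bla readout. TRβ-LBD/GAL4 UAS-bla HEK293T cells were exposed to compounds, 11 concentrations in triplicate, for 18 h at 37C/5% CO2.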

THRB (gene 7068) [20] = target: THRB (gene 7068) (UniProt P10828); assay: TOX21_TRB_COA_Antagonist_Followup_ratio: Tox21 Thyroid Hormone Receptor beta Antagonism through Coactivator Recruitment Follow-Up Assay, Ratio (AID 2283967)
Outline: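 Coactivator recruitment to the GST-tagged TRb ligand-binding domain (5.0 nM) was read as the 520/495 nm TR-FRET ratio, using 200 nM fluorescein SRC-2 peptide and 2 nM terbium anti-GST. Scaled between DMSO and T3 wells; loss of signal fitted.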

[21] = TOX21_TR_RXR_BLA_Antagonist_Followup_viability: Viability Assessment in the Tox21 Thyroid Hormone Receptor beta Retinoid X Receptor alpha (RXRa) Antagonism Beta-lactamase (BLA) Follow-Up Assay (AID 2283979)
Outline: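 Follow-up compounds (11 concentrations, triplicate) were incubated 16 h at 37C/5% CO2 with HEK293T RXRa-bla cells seeded at 2,500/well in charcoal-stripped-serum medium. ATP content by CellTiter-Glo luminescence gave viability; curves fitted in both directions against DMSO.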

[22] = CCTE_Harrill_HTTr_CellCount_MCF7: CCTE's Cell Proliferation Assessment for the High-Throughput Transcriptomics (HTTr) Platform, Harrill Lab (AID 2284012);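 note: count of Hoechst-stained nuclei per well by high-content imaging in MCF-7 cells; cells exposed to compound for six hours; intended direction is loss of nuclei count meaning fewer cells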
Outline: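 Readout: Hoechst nuclear count by high-content imaging. MCF-7, 8-point dilution series, 6 h exposure. Bidirectional fit vs DMSO baseline.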

Measured: AC50

Chain of Cellular tumor antigen p53 (Homo sapiens) (P04637 whole entry, looked up): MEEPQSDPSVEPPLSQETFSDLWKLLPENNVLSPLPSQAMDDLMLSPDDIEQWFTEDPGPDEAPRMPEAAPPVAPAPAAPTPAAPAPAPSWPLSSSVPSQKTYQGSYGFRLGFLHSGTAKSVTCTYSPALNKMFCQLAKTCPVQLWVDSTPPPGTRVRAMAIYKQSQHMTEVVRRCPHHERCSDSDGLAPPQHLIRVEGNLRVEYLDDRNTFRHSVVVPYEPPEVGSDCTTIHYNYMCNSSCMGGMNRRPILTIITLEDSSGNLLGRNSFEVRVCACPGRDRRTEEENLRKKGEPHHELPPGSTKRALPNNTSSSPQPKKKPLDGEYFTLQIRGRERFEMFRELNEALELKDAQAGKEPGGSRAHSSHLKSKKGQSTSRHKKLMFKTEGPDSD
Chain of PGR (gene 5241) (P06401 whole entry, looked up, the tested form may be a part): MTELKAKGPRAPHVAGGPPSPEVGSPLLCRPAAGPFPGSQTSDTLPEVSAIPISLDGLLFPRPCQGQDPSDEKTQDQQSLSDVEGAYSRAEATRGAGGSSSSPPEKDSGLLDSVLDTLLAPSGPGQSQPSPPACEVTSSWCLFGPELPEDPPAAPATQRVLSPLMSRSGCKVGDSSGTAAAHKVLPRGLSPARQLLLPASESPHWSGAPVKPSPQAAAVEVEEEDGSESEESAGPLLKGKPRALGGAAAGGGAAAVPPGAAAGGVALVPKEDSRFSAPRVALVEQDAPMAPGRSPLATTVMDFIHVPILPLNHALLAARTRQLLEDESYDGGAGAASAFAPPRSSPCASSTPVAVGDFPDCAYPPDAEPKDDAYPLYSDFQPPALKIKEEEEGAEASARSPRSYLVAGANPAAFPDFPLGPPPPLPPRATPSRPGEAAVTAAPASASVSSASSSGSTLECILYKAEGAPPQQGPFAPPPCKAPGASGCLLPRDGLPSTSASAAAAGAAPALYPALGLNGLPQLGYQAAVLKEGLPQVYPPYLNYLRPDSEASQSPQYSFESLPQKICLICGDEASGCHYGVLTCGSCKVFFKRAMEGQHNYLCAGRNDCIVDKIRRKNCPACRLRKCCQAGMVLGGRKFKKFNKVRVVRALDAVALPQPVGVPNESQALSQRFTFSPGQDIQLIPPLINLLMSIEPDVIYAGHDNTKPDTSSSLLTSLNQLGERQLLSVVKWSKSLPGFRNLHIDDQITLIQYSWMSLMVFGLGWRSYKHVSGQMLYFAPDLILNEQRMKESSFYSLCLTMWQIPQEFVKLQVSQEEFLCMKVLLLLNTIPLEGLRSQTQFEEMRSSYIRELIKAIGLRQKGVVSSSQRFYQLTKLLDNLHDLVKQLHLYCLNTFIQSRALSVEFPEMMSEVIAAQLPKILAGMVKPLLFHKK
Chain of THRB (gene 7068) (P10828 whole entry, looked up, the tested form may be a part): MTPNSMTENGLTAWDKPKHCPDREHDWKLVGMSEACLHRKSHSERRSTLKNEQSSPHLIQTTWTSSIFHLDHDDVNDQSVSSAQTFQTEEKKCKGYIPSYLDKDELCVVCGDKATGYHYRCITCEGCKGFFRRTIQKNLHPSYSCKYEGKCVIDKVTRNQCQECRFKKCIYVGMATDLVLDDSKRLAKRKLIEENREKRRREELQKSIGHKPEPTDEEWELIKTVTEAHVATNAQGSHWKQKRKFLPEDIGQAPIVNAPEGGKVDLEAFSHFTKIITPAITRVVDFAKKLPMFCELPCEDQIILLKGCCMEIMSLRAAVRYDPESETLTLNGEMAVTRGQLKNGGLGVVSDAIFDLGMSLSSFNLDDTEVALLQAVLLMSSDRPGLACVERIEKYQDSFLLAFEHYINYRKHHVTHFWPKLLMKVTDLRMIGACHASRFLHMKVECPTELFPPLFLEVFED
Chain of THRA (gene 7067) (P10827 whole entry, looked up, the tested form may be a part): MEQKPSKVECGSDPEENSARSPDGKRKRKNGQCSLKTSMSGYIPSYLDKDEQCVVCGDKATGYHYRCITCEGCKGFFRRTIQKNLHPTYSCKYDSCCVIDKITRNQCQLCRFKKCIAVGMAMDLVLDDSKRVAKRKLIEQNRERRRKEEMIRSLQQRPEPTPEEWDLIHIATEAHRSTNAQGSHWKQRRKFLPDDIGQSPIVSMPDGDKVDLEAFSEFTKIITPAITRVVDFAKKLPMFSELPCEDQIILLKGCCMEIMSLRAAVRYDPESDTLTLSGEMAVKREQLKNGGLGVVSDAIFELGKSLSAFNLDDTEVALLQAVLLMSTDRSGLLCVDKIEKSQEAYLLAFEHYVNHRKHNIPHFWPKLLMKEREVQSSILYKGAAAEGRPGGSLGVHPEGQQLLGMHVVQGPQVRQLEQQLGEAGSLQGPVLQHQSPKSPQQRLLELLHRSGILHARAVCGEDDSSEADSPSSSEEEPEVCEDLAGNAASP

CCCCCCCCCCCCCC(=O)OCC(COP(=O)([O-])OCC[N+](C)(C)C)OC(=O)CCCCCCCCCCCCC (stereo not given)
inactive: [1] | [2] | [4] | [5] | [6] | [7]
active: [3] 42.8 µM

CCCC1C(CC)=CC(CC)=CN1c1ccccc1 (stereo not given)
inactive: [1] | [2] | [3] | [4] | [5] | [6] | [7]

CCOC(=O)C1=C(C)NC(C)=C(C(=O)OC)C1c1cccc([N+](=O)[O-])c1 (stereo not given)
active: PGR (gene 5241) [8] 14.9 µM | PGR (gene 5241) [11] 11.2 µM
inactive: [1] | [2] | [3] | [4] | [5] | [6] | [7] | [9] | [10] | [12] | [13]

C#C[C@]1(O)CC[C@H]2[C@@H]3CCC4=C/C(=N/O)CC[C@@H]4[C@H]3CC[C@@]21CC
inactive: [1] | [2] | [3] | [4] | [6] | [7]
active: [5] 38.1 µM

C#CCN(C)Cc1ccccc1
inactive: [1] | [2] | [3] | [4] | [5] | [6] | [7] | [14] | [15]

C[S+](C)CCC(N)C(=O)O (stereo not given)
inactive: [1] | [2] | [3] | [4] | [5] | [16]

COc1cc2[nH]c(C)c(CCN3CCN(c4ccccc4)CC3)c2cc1OC
inactive: [1] | [2] | [3] | [4] | [5] | [16]

CCCCCCCCCCCCCCCC(=O)OC[C@H](COP(=O)([O-])OCC[N+](C)(C)C)OC(=O)CCCCCCCCCCCCCCC
inactive: [1] | [2] | [3] | [4] | [5] | [6] | [7]

CCCCCCCCCCCCI
inactive: [1] | [2] | [3] | [4] | [5] | [16]

CC1(C)Oc2ccc(C#N)cc2[C@@H](N2CCCC2=O)[C@@H]1O
inactive: [1] | [2] | [3] | [4] | [5] | [6] | [7]

CC(C)N=C(N)/N=C(\N)Nc1ccc(Cl)cc1
not listed: PGR (gene 5241) [8] | [9] | [10] | PGR (gene 5241) [11] | [12] | [13] | [14] | [15] | [16] | [22]
inactive: all other assays above

OCC1CC2CC1C1CCC(CO)C21 (stereo not given)
inactive: [1] | [2] | [3] | [4] | [5] | [6] | [7] | [14] | [15] | [22]

Cc1ccc(O)c(C(=O)c2ccccc2)c1
inactive: [1] | [2] | [3] | [4] | [5] | [6] | [7]

CC(CN1CC(=O)NC(=O)C1)N1CC(=O)NC(=O)C1 (stereo not given)
active: [2] 8.6 µM | [6] 8.51 µM | [7] 8.89 µM
inactive: [1] | [3] | [4] | [5]

Cc1nnc(C(C)C)n1C1C[C@H]2CC[C@@H](C1)N2CC[C@@H](NC(=O)C1CCC(F)(F)CC1)c1ccccc1 (stereo not given in full)
inactive: [1] | [2] | [3] | [4] | [5] | [16]

COc1cc(/C=C/c2ccccc2)oc(=O)c1
inactive: [1] | [2] | [3] | [4] | [5] | [6] | [7]

O=C(O)C(=O)Nc1cccc(-c2nn[nH]n2)c1
inactive: [1] | [2] | [3] | [4] | [5] | [6] | [7]

CC(C)(C)c1ccc(C(=O)CCCN2CCC(OC(c3ccccc3)c3ccccc3)CC2)cc1
active: [3] 31.1 µM | [4] 34.6 µM
inactive: [1] | [2] | [5] | [16]

C1COC(NC(C2CC2)C2CC2)=N1
active: [7] 39.6 µM
inactive: [1] | [2] | [3] | [4] | [5] | [6]
